Sfp PPTase inh = qHTS Assay for Inhibitors of Bacillus subtilis Sfp phosphopantetheinyl transferase (PPTase); 4'-phosphopantetheinyl transferase ffp (Bacillus subtilis), Q9F4F7; 3.5% of 310,000 active; Potency, µM, for the others: largest response in the series, negative = inhibition, most hits filed as inhibitors; Biochemical Sfp PPTase activity, qHTS;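 also: the enzyme is Sfp with the accession as filed and its product quenches rhodamine fluorescence; 0% = enzyme reaction without inhibitor and -100% = no enzyme wells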
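Sfp 15 nM + cpd, 15 min RT; start w/ rhodamine-CoA 5 uM, BHQ-2-YbbR 12.5 uM (final); 50 mM Hepes pH 7.6, 10 mM MgCl2, 0.01% NP-40, 0.01% BSA; read 525/598 nm at 0 and 30 min.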
VDR inh = Inhibitors of the vitamin D receptor (VDR): qHTS; Vitamin D3 receptor (Homo sapiens), P11473; VDR-SRC2-3 peptide fluorescence polarization, 2 h; Potency, µM, for inactives: max response, negative = inhibition, most hits filed as inhibitors; 0.93% of 400,000 active
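Fluorescence polarization assay measuring small-molecule disruption of VDR binding to the coregulator peptide SRC2-3. Compounds were pin-transferred (23 nl) into the reagent mix and incubated 2 h at room temperature before reading.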
PLK1 PBD inh = qHTS for Inhibitors of PLK1-PDB (polo-like kinase 1 - polo-box domain): Primary Screen; Serine/threonine-protein kinase PLK1 (Homo sapiens), P53350; Plk1 PBD binding of FITC phosphopeptide, fluorescence polarization; Potency, µM, for inactives: max response, negative = inhibition, usual class: inhibitors; 2.8% of 360,000 active; also: series mostly up to about 57 µM; nearly all actives have a fitted effect of over 65% in size
12-LOX inh = Primary qHTS assay for inhibitors of human arachidonate 12S-lipoxygenase (ALOX12): Round 2 | purified 12hLO, xylenol orange hydroperoxide absorbance | Potency, µM (series often up to 108 µM), for the others: at the top dose activity change, negative = inhibition, usual class: inhibitors | 1.1% of 580,000 active | AID 1671190, 2021
Target sequence (P18054 whole entry, looked up): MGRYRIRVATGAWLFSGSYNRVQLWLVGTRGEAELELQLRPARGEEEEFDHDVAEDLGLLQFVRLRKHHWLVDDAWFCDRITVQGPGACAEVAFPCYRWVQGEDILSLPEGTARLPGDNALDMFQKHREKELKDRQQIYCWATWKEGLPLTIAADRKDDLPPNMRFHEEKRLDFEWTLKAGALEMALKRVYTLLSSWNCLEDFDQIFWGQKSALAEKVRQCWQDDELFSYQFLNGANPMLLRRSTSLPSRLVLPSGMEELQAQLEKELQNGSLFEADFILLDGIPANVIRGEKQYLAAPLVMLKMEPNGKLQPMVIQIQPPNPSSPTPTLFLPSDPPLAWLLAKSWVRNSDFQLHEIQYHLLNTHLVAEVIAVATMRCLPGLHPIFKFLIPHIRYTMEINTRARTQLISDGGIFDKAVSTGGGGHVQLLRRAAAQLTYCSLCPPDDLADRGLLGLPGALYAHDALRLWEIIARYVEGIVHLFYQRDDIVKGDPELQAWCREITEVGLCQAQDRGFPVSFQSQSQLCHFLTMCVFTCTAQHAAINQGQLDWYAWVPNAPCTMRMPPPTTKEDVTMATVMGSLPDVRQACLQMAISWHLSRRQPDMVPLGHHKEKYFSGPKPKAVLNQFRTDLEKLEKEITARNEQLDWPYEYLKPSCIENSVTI
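Purified human 12hLO at 150 nM in 25 mM Hepes, 0.01% Triton X-100, pH 7.0, preincubated 15 min at room temperature with compound. Reaction started with 40 uM arachidonic acid, 30 min at room temperature. Hydroperoxide measured by Fe-xylenol orange, 573/405 nm absorbance ratio.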
Starred values were filed as active, the others as inactive; ? = inconclusive; . = no result given; ! = a repeat was not active; [ ] = dose if it differs, or a comment. A selection: hits, their analogues and other compounds. The true share with any hit is near 4.2%. Calls follow the shape of the dose curve; as a rule, active = well fitted curve in the direction sought with a large enough effect; inconclusive = small, poorly fitted or top-dose-only effect, or another doubt; inactive = no such curve, though single readings can be large; an effect the other way counts as inactive or inconclusive. Unless noted, % is scaled to controls: 0 for no effect and ±100 for the full control effect; potency is read from the fitted curve at half-maximal effect.

SMILES	Sfp PPTase inh	VDR inh	PLK1 PBD inh	12-LOX inh
O=C1NC(=O)N(Cc2ccccc2Cl)C(=O)/C1=C/c1cccs1	31.6µM*	?	1.19µM*	?
Cc1ccc(/C=C2\C(=O)NC(=O)N(CCc3ccc(F)cc3)C2=O)o1	39.8µM*	-25.4%	0.947µM*	?
COc1ccc(NC(=O)N2CC[C@@]3(CCCN(C(=O)Oc4ccccc4)C3)C2)cc1	8.8%	4.9%	.	1.1%[57.4 µM]
CCOc1ccc(-n2c(O)c(/C=C3\C=Nc4ccccc43)c(=O)[nH]c2=O)cc1	-2.5%	182.6%	22.9%	.
CCN(C(=O)COC(=O)c1cn(C)c2ccccc12)c1ccc(F)cc1	.	-17.8%	-2.8%	2.3%
CCOC(=O)[C@]12Cc3cc(Cl)ccc3[C@H]1N(Cc1ccccc1)C(=O)c1ccccc12	.	-4.2%	-4.9%	-39.4%
CN(C)C(=O)Oc1ccc(Cl)c2ccccc12	-6.1%	-0.1%	-7.5%	-10.4%
O=C(Nc1ccc(F)cc1)c1c(O)c2c(n(Cc3ccccc3)c1=O)CCCC2	4.7%	-11.2%	26.7µM*	-5.8%
COc1ccc(N2C(=O)NC(=O)/C(=C/c3cccc(OC(=O)c4cccs4)c3)C2=O)cc1Cl	?	?	18.9µM*	35.5µM*
Cc1ccc(-n2sc3ccccc3c2=O)cc1	1.26µM*	3.16µM*	0.947µM*	1.12µM*
C/C(=N\O)c1cn(C)c2ccccc12	.	.	.	1.6%
CC1NCCOC1c1ccccc1 (configuration not stated)	-0.7%	6.1%	.	.
Cc1ncc2c(n1)C[C@@H]1CC[C@H]2N1C(=O)C1CCC1	.	.	.	19.1%
CC(C)(C)c1ccc(CSc2cnn(C(C)(C)C)c(=O)c2Cl)cc1	0.2%	-8.6%	-12.4%	0.0%
Cc1ccc(NC(=O)N2C[C@@H]3C[C@H](C2)c2c(-c4ccccc4F)ccc(=O)n2C3)cc1	.	.	.	7.3%[176 µM]
Cc1cccc(C)c1-n1nnnc1C(c1cccs1)N1CCC(n2c(=O)[nH]c3ccccc32)CC1 (configuration not stated)	.	.	-0.1%	7.7%
Cc1cc(OC(=O)c2cccs2)c2c3c(c(=O)oc2c1)CCCC3	13.4%	-0.2%	-6.6%	1.9%
COc1cc2c(cc1OCc1ccccc1)N(C(=O)c1cc3ccccc3n1C)CC21CCN(C)CC1	.	.	.	31.6µM*
COc1cccc(-n2c(/C=C\c3ccc(Cl)cc3)nc3ccccc3c2=O)c1	.	?	.	-10.9%
CC(C)n1nnnc1CN1CCN(C)CC1	11.8%	-3.9%	-6.6%	197.5%
Clc1ccc([C@@H](OCCN2CCCCC2)c2ccccc2)cc1	21.5%	12.7%	.	.
Cc1cc2oc(=O)cc(-c3ccccc3)c2c(C)c1-c1ccc(CO)cc1	126µM*	?	-0.4%	-7.1%
COc1cccc(CNC(=O)CSc2ccc(-c3ccco3)nn2)c1	22.4µM*	-20.1%	-6.1%	-6.5%
O=C1CC(=O)N(Cc2ccccc2)C(=S)N1	-4.0%	-18.1%	-22.0%	25.1µM*
CCN(CC)C(=O)N[C@@H]1C=C2c3cccc4[nH]cc(c34)C[C@H]2N(C)C1	-23.9%	39.8µM*	.	.
SMILES	Sfp PPTase inh	VDR inh	PLK1 PBD inh	12-LOX inh
CC1(C)C(=O)C=C[C@@]2(C)C1=C(O)C(=O)[C@@]1(C)C2CC[C@@]2(C)C(c3ccoc3)C[C@H]3O[C@@]321 (some centres not stated)	-16.9%	7.94µM*	.	.
COc1ccc(CN2C(=O)NC(=O)/C(=C\c3cccc(OC)c3OC)C2=O)cc1	79.4µM*	?	29.9µM*	?
COc1ccc(CN2C(=O)NC(=O)/C(=C/c3ccc([N+](=O)[O-])o3)C2=O)cc1	50.1µM*	.	.	.
C=CCn1c(CSc2ccccc2[N+](=O)[O-])n[nH]c1=S	?	?	11.9µM*	?
CC[C@H]1C[C@H]2[C@@H]3CCC4=CC(=O)CC[C@@H]4[C@H]3CC[C@]2(C)[C@H]1O	.	.	.	-11.5%[22.9 µM]
CN1C(=O)[C@H]2CN(Cc3ccco3)C[C@H]2C1=O	.	.	.	48.4%
CN1C[C@@H]2C[C@@H](c3cccn3-c3ccccn3)N3CCC[C@@]23C1=O	10.6%	10.9%	-5.2%	-0.2%
c1ccc2c(CCNC3CCCCC3)c[nH]c2c1	50.1µM*	10.2%	-4.2%	?
Cc1ccc2cc(C=C(C#N)C#N)c(Cl)nc2c1	56.2µM*	35.5µM*	8.44µM*	-19.9%
Cc1cc(C=C2C(=O)N(C)C(=O)N(C)C2=O)c(C)n1-c1ccccc1	-3.2%	-2.9%	-3.9%	-5.1%
CCOP(=O)(OCC)C(O)c1ccccc1 (configuration not stated)	6.7%	-6.7%	-4.1%	-82.2%
COCCOC(=O)c1c(N)n(Cc2ccco2)c2nc3ccccc3nc12	56.2µM*	27.5%	-15.9%	0.0%
COC(=O)C1=C(c2cccc(OCc3ccccc3)c2)C[C@@H]2CC[C@H]1N2C	.	.	6.7%	-0.7%
O=[P+](Cc1ccccc1)Cc1ccccc1	23.4%	11.0%	-3.0%	22.0%
O=c1[nH]c(=S)n(CCC2=CCCCC2)c(O)c1C=NCc1cccnc1	-1.2%	.	.	0.0%
c1ccc(CCNC2(c3nnnn3-c3ccccc3)CCCCC2)cc1	.	.	.	2.3%
Cc1ccc(/C=C2/C(=O)NC(=O)N(Cc3ccc(F)cc3)C2=O)o1	35.5µM*	.	.	9.0%
CCOC(=O)[C@]12Cc3cc4c(cc3[C@H]1N(Cc1ccccc1)C(=O)c1ccccc12)OCO4	.	-22.2%	-17.6%	-5.9%
CN1C2CCC1CC(OC(c1ccccc1)c1ccc(Cl)cc1)C2 (configuration not stated)	-16.0%	?	.	-26.9%
Clc1ccc(N2CCN(CC3[C@H]4CNC[C@@H]34)CC2)nc1 (some centres not stated)	.	.	.	31.6µM*
COc1ccccc1CCNC(=O)CCC(=O)N1CC2C[C@@H](C1)Cn1c2cccc1=O	9.1%	-12.0%	-12.4%	-10.7%
CN1CCN(c2ccc(C#N)cn2)CC1	.	.	.	23.3%
Cc1cc(N2CCNCC2)nc2ccccc12	4.0%	-12.1%	26.7µM*	-9.1%
Cc1ccccc1[N+](=O)[O-]	.	7.9%	-6.2%	-14.3%
CC/C(=N\NC(=S)Nc1ccccc1)c1c(O)[nH]c(=O)[nH]c1=O	22.4µM*	5.5%	-1.0%	?
CCN(CC)C(=O)c1ccc(NC(=O)c2cc(-c3ccco3)nc3ccccc23)cc1	.	.	.	31.6µM*
CCN1CCN(S(=O)(=O)c2ccc(Cl)c(C(=O)Nc3ccc(C(=O)N(CC)CC)cc3)c2)CC1	1.0%	19.3%	2.3%	20µM*

Compound activity as filed in PubChem BioAssay.
